Compounds with a hit are over-represented: about 6.1% of the library has one in this group of screens.
D3 ag – qHTS of D3 Dopamine Receptor Agonist: qHTS; max activation, %; D3R DiscoveRx beta-arrestin cells, luminescence, 90 min; hit rate 0.58% among 410,000; in the data active means max activation above about 30%; further: 0% is about no effect
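Cells at 1500/well, incubated overnight, then treated with pinned compounds (dopamine as control) for 90 min at 37 degrees C. DiscoveRx reagent added for 30 - 60 minutes at room temperature; luminescence read.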
D1 agonist – Allosteric Agonists of the Human D1 Dopamine Receptor: qHTS | HEK293 T-REx D1 cells, calcium flux, agonist mode | activation, % at 2 µM | hit rate 1% among 360,000 | AID 504660, 2011; in the data active means activation above about 30%; further: 0% is about no effect
Target sequence (P21728 whole entry, looked up): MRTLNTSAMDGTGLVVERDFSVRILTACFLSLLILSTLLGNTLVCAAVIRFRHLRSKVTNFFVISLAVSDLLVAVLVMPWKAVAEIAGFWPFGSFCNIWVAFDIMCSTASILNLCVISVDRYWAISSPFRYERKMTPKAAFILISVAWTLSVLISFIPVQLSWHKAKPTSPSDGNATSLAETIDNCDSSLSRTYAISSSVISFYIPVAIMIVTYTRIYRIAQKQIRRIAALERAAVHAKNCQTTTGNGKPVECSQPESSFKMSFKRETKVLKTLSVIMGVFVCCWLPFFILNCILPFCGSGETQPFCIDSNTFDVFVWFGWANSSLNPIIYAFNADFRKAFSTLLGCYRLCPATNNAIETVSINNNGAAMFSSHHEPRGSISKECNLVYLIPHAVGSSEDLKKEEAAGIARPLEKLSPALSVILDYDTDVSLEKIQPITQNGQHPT
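Inducible HEK293 T-REx D1 cells, force-coupled to calcium signalling, were plated at 4000 cells/well with tetracycline and held overnight at 30 C. After no-wash calcium dye loading, compound-evoked calcium rise over 180 s flagged agonists.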
D1 potentiator – Potentiators of Human D1 Dopamine Receptor: qHTS; D(1A) dopamine receptor (Homo sapiens), P21728; HEK293 TREx D1 cells, calcium flux, dopamine EC20 potentiation; hit rate 0.036% among 360,000; potentiation, % at 10 µM; in the data active means potentiation above about 30%; further: 0% is about no effect
D1 antagonist – Antagonist of Human D 1 Dopamine Receptor: qHTS. activity change, negative = inhibition, % at 10 µM. HEK293 TREx D1 cells, calcium flux, dopamine EC80; active compounds read low. AID 504652, 2011. hit rate 3.2% among 360,000. D(1A) dopamine receptor (Homo sapiens), P21728; in the data active means activity change below about -30%; further: on the % scale 0 is the no-effect control and ±100 the full control effect
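HEK293 T-REx cells expressing inducible, force-coupled D1 receptor; no-wash Ca dye, 30–90 min RT. Cmpd → 180 s read at 1 Hz → EC80 DA → 180 s read.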
D3 antag – qHTS of D3 Dopamine Receptor Antagonist: qHTS. hit rate 2.5% among 360,000. D3R cells, DiscoveRx beta-arrestin luminescence, antagonist mode; active compounds read low. D(3) dopamine receptor (Homo sapiens), P35462. max response, negative = inhibition, %; in the data active means max response below about -50%; inconclusive means no clear call, values can overlap the other calls; further: on the % scale 0 is the no-effect control and ±100 the full control effect
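Cells expressing the human receptor were seeded at 1500 cells/well, incubated overnight at 37 degrees C in 5% CO2, then exposed to library compounds with dopamine controls for 90 minutes at 37 degrees C before luminescent detection.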
Numbers without * were called inactive; ? = inconclusive; / = no result shown.

SMILES	D3 ag	D1 agonist	D1 potentiator	D1 antagonist	D3 antag
CCOC(=O)c1sc(NC(=O)c2ccc(Cl)s2)cc1C	-16	2	-7	2	-10
Cc1nc2ccccc2n1CCCOc1ccccc1	1	8	-16	-16	11
COC(=O)c1sc(-c2ccc(Cl)cc2)cc1NC(=O)CSCC(=O)O	-10	3	0	2	-5
CCN(CC)S(=O)(=O)c1cc(-c2onc(C)c2C)ccc1OC	17	2	-4	-3	/
CCN(CC)c1ccc2c(c1)OC(N)=C(C#N)C2c1cccnc1 (stereo unspecified)	4	86*	-4	10	5
CC1CCN(S(=O)(=O)c2ccc3c(c2)N(CC(=O)Nc2ccc(F)c(Cl)c2)C(=O)CO3)CC1	2	3	-2	17	/
CCNC(=O)C1(C)CCCN(CCOc2ccc(OC)cc2)C1 (stereo unspecified)	-3	/	/	/	-21
Cc1cccc(NC(=O)COc2cccc3c2CCN(C)C3=O)c1	1	12	-4	8	36
COc1cc(C(=O)NCCOc2ccc(F)cc2)c(Br)c(OC)c1OC	-15	1	4	-55*	-9
O=C(c1ccc(S(=O)(=O)Nc2ccccc2)cc1)N1CCCC1	3	6	0	7	13
O=C1CCCN1CCCNCC(=O)N1c2ccccc2Sc2ccccc21	-3	6	-6	16	-53*
CC1CCN(C(c2ccccc2)c2sc3nc(-c4ccco4)nn3c2O)CC1 (stereo unspecified)	-13	0	0	/	/
Cn1c(SCC(=O)NCC2CCCO2)nc2c([nH]c3ccccc32)c1=O (stereo unspecified)	-10	2	-2	1	-14
CCCOc1ccc(OCCOCCN2CCc3ccccc3C2)cc1	-3	0	5	-5	-70*
CSc1nc2n(n1)C(c1cc(Br)ccc1F)C(C(=O)N(C)C)=C(C)N2 (stereo unspecified)	2	1	-4	-2	-70*
CCc1ccccc1Nc1nn2c(=O)c3ccc(C(=O)NC4CCCCC4)cc3nc2s1	-5	1	0	-9	/
O=C(Nc1ccc(C(=O)O)cc1)Nc1cccc([N+](=O)[O-])c1	4	2	-5	-3	-20
CCc1nc(SCC(=O)N2CCN(c3ccccc3)CC2)c2oc3ccccc3c2n1	48*	3	-7	1	13
CN(CCNC(=O)c1ccc(CS(=O)(=O)c2ccc(Br)cc2)o1)CCc1ccccc1	-14	5	-17	-15	-55*
Cc1ccc(NC(=O)Cn2nnc(-c3nc(-c4ccc(Cl)cc4)no3)c2N)cc1C	-11	0	-1	13	/
Cc1cc(C)cc(NC(=O)[C@H](NC(=O)[C@@H]2Cc3ccccc3CN2)c2ccccc2)c1	-25	8	2	7	-108*
COc1ccc(N=Nc2nc(-c3ccccc3)c(-c3ccccc3)[nH]2)cc1	-33	-1	-2	12	?
Cn1cc(CN2CCCC(CO)(Cc3cccc(Cl)c3)C2)cn1 (stereo unspecified)	-9	0	-4	5	-24
c1ccc(C2OC3c4cccc5cccc(c45)C3N2c2ccccc2)cc1 (stereo unspecified)	-5	3	1	4	-59*
CCC(=O)Nc1cc(NC(=O)CSc2ncc(-c3ccc(F)cc3)n2Cc2ccco2)ccc1C	1	0	-4	12	-60*
SMILES	D3 ag	D1 agonist	D1 potentiator	D1 antagonist	D3 antag
Cc1occc1C(=O)/C(C#N)=C/c1ccc(O)c(Br)c1	0	45*	/	-16	3
Cc1cccc(N2CCN(C(c3ccc(F)cc3)c3nnc(-c4ccccc4)o3)CC2)c1C (stereo unspecified)	-10	-1	1	-9	/
CCOC(=O)Cn1nc(C)c(NC(=O)COc2ccc(Cl)cc2C)c1C	-7	2	-1	-10	/
CC(C)Oc1ccc(C(=O)N/N=C/c2ccc(-c3ccc(S(=O)(=O)Nc4ncccn4)cc3)o2)cc1	5	2	0	-22	-55*
CCOC(=O)c1sc(NC(=O)c2c(-c3ccccc3)c(-c3ccccc3)nn(C)c2=O)nc1C	12	0	2	15	/
CCc1ccc(CNC(=O)c2cccc(-n3cnc4cccnc43)c2C)cc1	10	1	-2	-13	/
N#Cc1cccc(S(=O)(=O)N2CCN(S(=O)(=O)c3ccc4c(c3)OCCO4)CC2)c1	/	4	-5	0	/
Cc1ccccc1C(=O)N1CCC(C(=O)Nc2cccc(F)c2)CC1	0	6	1	19	3
CC1CCCN(CCCCOc2cccc(Br)c2)C1 (stereo unspecified)	-9	12	-7	-26	-83*
CN(C)CCC=C1c2ccccc2C(C)(C)c2ccccc21	-16	/	/	/	/
Oc1ccc(N2CCN(Cc3cc4c(cc3Br)OCCO4)CC2)cc1	-17	5	3	1	-86*
COc1ccc(OC)c(CNS(=O)(=O)c2cc(-c3onc(C)c3C)ccc2C)c1	10	2	-7	-38*	/
CCOC(=O)c1cc(-c2ccc(OC)cc2)n(CCC(=O)Nc2cccc(C(C)=O)c2)c1C	-3	2	-5	-4	/
NC(=O)CC(NC(=O)Cc1ccc(Br)cc1)c1ccc(N2CCC(Br)CC2)c([N+](=O)[O-])c1 (stereo unspecified)	-24	2	-1	15	-28
COc1cccc(NC(=O)COc2ccc(C(=S)N3CCN(C)CC3)cc2OC)c1	2	8	-1	-31*	2
COc1ccc(Cl)cc1Cn1c(C)c(C(=O)NCc2ccccc2C(F)(F)F)sc1=O	-8	/	/	/	?
COc1cccc(C(=O)Nc2nnc(Cc3ccc(OC)c(OC)c3)s2)c1	2	4	2	-6	-8
CCCc1nc2ccc(C)cn2c1Cc1ccccc1OC	3	/	/	/	-3
COc1ccccc1NC(=O)N1CCN(c2cc(-c3ccccc3)nc3ncnn23)CC1	26	0	2	-54*	33
O=c1c(/C=C(\O)c2ccccc2)nc2ccccc2n1-c1ccccc1	-5	169*	4	3	-2
COc1ccc(CCNC(=O)C2c3ccccc3C(=O)N2Cc2ccccc2)cc1OC (stereo unspecified)	5	-4	-3	8	/
COc1ccc(OC)c(CNC(=O)c2ccc(-c3nc(CSc4ccccc4)c(C)o3)cc2)c1	-22	19	1	-3	/
CC(=O)Oc1ccc(Cl)cc1/C=C/c1cc(OC(C)=O)c2ccccc2n1	/	1	-13	-63*	/
CCCCC(=O)NC(c1ccc(Cl)cc1Cl)c1ccc2cccnc2c1O (stereo unspecified)	33*	8	-1	-6	-9
